Results filed as inconclusive are left out. Activity calls are given as the source filed them.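 The calls were made as follows, unless noted: active = compound that reduces growth-factor-driven endothelial tube area in a mixed cell culture, no cutoff stated; inactive = the rest.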
Experiments:
[1] = stimulators of nuclear beta-catenin in C2C12, primary screen, imaging, WNT3A-conditioned medium, mouse C2C12, NPC library (AID 1117326; in the data active = nuclear beta-catenin stimulation mostly above about 4.2%, no sharp cut-off; inactive = mostly below about 10%; also: reference of the scale not given here); settings: stronger effect = higher value
[2] = stimulators of insulin release from INS-1E, primary screen, cell-based, 5 mM glucose, NPC library (AID 1117329;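 active = compound raises insulin release from rat beta cells at 5 mM glucose, no numeric limit stated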; also: reference of the scale not given here); settings: rat INS-1E insulin secretion, at 10 µM, stronger effect = higher value
[3] = growth inhibition of GSK3B-pretreated HCT116 cells – cell-based, CellTiter-Glo, 0.2 to 20 µM (AID 1117336;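 active = compounds lowering colon cancer cell viability after pretreatment blocking the GSK3B kinase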); settings: HCT116 viability after GSK3B inhibitor, at 20 µM, stronger effect = higher value
[4] = inhibition of endothelial tube formation, primary screen, imaging, VEGF stimulated, CD31 staining, tube area, NPC library (AID 1117340); settings: VEGF-stimulated ADSC/ECFC co-culture, at 10 µM, stronger effect = higher value
[5] = glucagon-like peptide 1 release enhancers, primary assay, NCI-H716 cell line, NPC library (AID 1117341;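 active = compound raises GLP1 secretion from the human gut endocrine cells, with no numeric limit stated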; also: reference of the scale not given here); settings: NCI-H716 cells, at 10 µM, stronger effect = higher value
[6] = HCT116 colon cancer cell growth inhibition, primary screen, CellTiter-Glo luminescence, NPC library (AID 1117342;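 active = compounds that lower survival of HCT116 colon cancer cells in the luminescence readout, no numeric limit stated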); settings: at 20 µM (top of the series)
[7] = CellTiter-Glo luminescent readout of SW480 viability loss, NPC library primary (AID 1117343;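 active = compounds that lower viability of the colon cancer cells in the luminescence readout, with no numeric limit stated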); settings: CellTiter-Glo luminescence; at 20 µM (top of the series) unless noted
[8] = decreased DLD-1 cellular survival, CellTiter-Glo luminescent readout, NPC compound collection, primary HTS (AID 1117346;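 active = compounds that lower survival of DLD-1 colon cancer cells in the luminescence readout, no cutoff given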); settings: DLD-1 viability, CellTiter-Glo luminescence; at 20 µM (top of the series)
[9] = system: Aerobactin synthetase IucA (Klebsiella pneumoniae); experiment: IucA aerobactin synthetase inhibitors, biochemical, Tocris library, absorbance (AID 1345561; call rule not given here;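 also: 100% = enzyme without compound and 0% = no enzyme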); settings: purified IucA enzyme assay, absorbance (OD) read-out; stronger effect = lower value;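 tested at 8 µM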
[10] = sensitizers of A549 cells to miR-34 induction, primary screen, imaging, A549 dox-inducible miR-34, nuclei and caspase counts (AID 1347080;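 active = compounds whose cell count with miR-34 switched on is under 0.7 times the count with it off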); settings: A549 miR-34 inducible, Hoechst nuclei count, 48 h
[11] = viability rescue of complex I mutant cybrids, primary screen, cell-based, galactose medium, ATP luminescence (AID 1645843;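 active = z-score of at least 1.8 in each of two replicates, scored against plate mean and spread of sample wells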;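 also: positive z means more ATP and so rescue of galactose-driven cybrid death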); settings: complex I mutant cybrid cells, 72 h, stronger effect = higher value
[12] = target: NAD(+) hydrolase SARM1 (Homo sapiens) (UniProt Q6SZW1); experiment: SARM1 TIR NADase inhibitors, cell lysate, NAD-Glo luminescence (AID 1508614;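 active = compound whose remaining NAD level is above about 45 nM, limit read from the data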;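 also: higher remaining NAD means stronger inhibition of SARM1 NADase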); settings: SAM-TIR HEK293T lysate NADase, at 1 µM, stronger effect = higher value
Sequence of NAD(+) hydrolase SARM1 (Homo sapiens) (Q6SZW1 whole entry, looked up): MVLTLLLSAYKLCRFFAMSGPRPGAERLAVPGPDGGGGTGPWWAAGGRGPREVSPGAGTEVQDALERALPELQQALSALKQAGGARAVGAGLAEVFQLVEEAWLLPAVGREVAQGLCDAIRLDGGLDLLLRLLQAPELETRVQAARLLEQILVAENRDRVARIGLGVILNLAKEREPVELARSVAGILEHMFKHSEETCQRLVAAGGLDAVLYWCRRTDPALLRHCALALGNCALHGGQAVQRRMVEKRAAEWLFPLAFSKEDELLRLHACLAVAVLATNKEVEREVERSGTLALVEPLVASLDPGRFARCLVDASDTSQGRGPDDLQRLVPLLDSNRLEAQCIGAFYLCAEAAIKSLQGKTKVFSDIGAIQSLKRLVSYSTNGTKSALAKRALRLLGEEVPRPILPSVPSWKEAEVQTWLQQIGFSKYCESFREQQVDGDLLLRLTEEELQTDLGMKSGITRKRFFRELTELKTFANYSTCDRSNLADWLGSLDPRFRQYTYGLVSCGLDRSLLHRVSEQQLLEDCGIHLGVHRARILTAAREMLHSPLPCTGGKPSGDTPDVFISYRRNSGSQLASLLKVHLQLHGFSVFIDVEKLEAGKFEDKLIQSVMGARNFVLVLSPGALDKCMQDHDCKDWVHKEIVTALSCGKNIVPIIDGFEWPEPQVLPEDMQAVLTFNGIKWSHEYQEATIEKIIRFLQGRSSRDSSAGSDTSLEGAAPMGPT

[13] = growth inhibition of DIPG glioma cells, dose response, cell-based, SU-DIPG-XVII, MIPE5.0, CellTiter-Glo, qHTS (AID 1347060; cut-off not given, nearly all actives have AC50 up to about 26 µM;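 as to AC50: cells exposed to compound for 48 hours before viability readout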); settings: SU-DIPG-XVII viability, CellTiter-Glo ATP luminescence
[14] = growth inhibition of DIPG glioma cells, dose response, cell-based, JHH-DIPG-1, MIPE4.0, CellTiter-Glo, qHTS (AID 1347062; cut-off not given, nearly all actives have AC50 up to about 27 µM); settings: JHH-DIPG-1 viability, CellTiter-Glo ATP luminescence
[15] = SU-DIPG-XXV glioma cell viability, MIPE5.0 library, qHTS (AID 1347068; cut-off not given, nearly all actives have IC50 up to about 30 µM)
[16] = growth inhibition of DIPG glioma cells, dose response, cell-based, SU-DIPG-XIII, MIPE4.0, CellTiter-Glo, qHTS (AID 1347061; cut-off not given, nearly all actives have AC50 up to about 37 µM;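 also: cells exposed to compound for 48 hours before readout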); settings: SU-DIPG-XIII viability, CellTiter-Glo ATP luminescence
[17] = survival rescue of mitochondrial mutant cells in low glucose, primary screen, MELAS cybrids, Rieske KO mouse fibroblasts, CellTiter-Glo (AID 1508586;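 active = mean z-score across replicates of 1.96 or higher in either the MELAS or the Rieske mutant cell line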;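 also: z relative to plate mean and SD of compound and empty wells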)
[18] = stronger effect = lower value, cell number ratio, induced over uninduced
[19] = measured here: relative caspase fold change +Dox/-Dox
[20] = measured here: total cells with miR-34 induction, stronger effect = lower value
[21] = measured here: total cells without miR-34 induction

Structure (SMILES): CCOC(=O)[C@H](CCc1ccccc1)N[C@@H](C)C(=O)N1Cc2cc(OC)c(OC)cc2C[C@H]1C(=O)O
- nuclear beta-catenin stimulation ([1]; at 10 µM): -0.5% (inactive)
- nuclear beta-catenin stimulation ([1]; stimulation, at 2 µM): 1.6%
- insulin secretion stimulation [2]: 0.3% (inactive)
- viability decrease [3]: -1.4% (inactive)
- tube area decrease [4]: 78.4% (active)
- GLP1 secretion stimulation [5]: 0.3% (inactive)
- inhibition of viability [6]: 6.7% (inactive)
- viability decrease (inhibition) [7]: -2.3% (inactive)
- viability decrease (inhibition) [8]: 3.7% (inactive)
- remaining activity [9]: 110% (inactive)
- fold change [10, 18]: 0.937 (inactive)
- fold change [10, 19]: 1.79
- cell count [10, 20]: 7700
- cell count [10, 21]: 8220
- z-score [11]: -0.04 (inactive)

Structure (SMILES): C[N+](C)(C)CC[N+]1(C)Cc2c(Cl)c(Cl)c(Cl)c(Cl)c2C1
- nuclear beta-catenin stimulation ([1]; at 10 µM): 4.4% (inactive)
- nuclear beta-catenin stimulation ([1]; stimulation, at 2 µM): 2.6%
- insulin secretion stimulation [2]: -0.5% (inactive)
- viability decrease [3]: -1% (inactive)
- tube area decrease [4]: 7.3% (inactive)
- GLP1 secretion stimulation [5]: 2.6% (inactive)
- inhibition of viability [6]: -4.53% (inactive)
- viability decrease (inhibition) [7]: 2.9% (inactive)
- viability decrease (inhibition) [8]: -10.2% (inactive)
- remaining activity [9]: 115% (inactive)
- fold change [10, 18]: 0.88 (inactive)
- fold change [10, 19]: 1.79
- cell count [10, 20]: 9090
- cell count [10, 21]: 10300
- z-score [11]: 0.045 (inactive)

Structure (SMILES): CCCCCCCCCCCCCCCC(=O)NCCO
- nuclear beta-catenin stimulation ([1]; at 10 µM): 2.2% (inactive)
- nuclear beta-catenin stimulation ([1]; stimulation, at 2 µM): 8.9%
- insulin secretion stimulation [2]: 4.7% (inactive)
- viability decrease [3]: -7.4% (inactive)
- tube area decrease [4]: -5.7% (inactive)
- GLP1 secretion stimulation [5]: -1.8% (inactive)
- inhibition of viability [6]: 1.3% (inactive)
- viability decrease (inhibition) [7]: -42.2% (inactive)
- viability decrease (inhibition) [8]: -11.2% (inactive)
- remaining activity [9]: 113% (inactive)
- remaining NAD [12]: 10 nM (inactive)
- z-score [11]: 0.05 (inactive)

Structure (SMILES): NCCCC(N)(C(=O)O)C(F)F (stereo not given)
- nuclear beta-catenin stimulation ([1]; at 10 µM): -0.1% (inactive)
- nuclear beta-catenin stimulation ([1]; stimulation, at 2 µM): -0.3%
- insulin secretion stimulation [2]: -2.2% (inactive)
- viability decrease [3]: 6.2% (inactive)
- tube area decrease [4]: -6.3% (inactive)
- GLP1 secretion stimulation [5]: 2.8% (inactive)
- inhibition of viability [6]: 12.2% (inactive)
- viability decrease (inhibition) [7]: 65.3% (active)
- viability decrease (inhibition) [8]: 36% (inactive)
- outcome [13]: inactive
- outcome [14]: inactive
- outcome [15]: inactive
- fold change [10, 18]: 1.13 (inactive)
- fold change [10, 19]: 0.834
- cell count [10, 20]: 8420
- cell count [10, 21]: 7470
- z-score [11]: 0.11 (inactive)

Structure (SMILES): NC(=O)c1ncn([C@@H]2O[C@H](CO)[C@@H](O)[C@H]2O)c1N
- nuclear beta-catenin stimulation ([1]; at 10 µM): 1.3% (inactive)
- nuclear beta-catenin stimulation ([1]; stimulation, at 2 µM): 1.8%
- insulin secretion stimulation [2]: -2.3% (inactive)
- viability decrease [3]: -16.2% (inactive)
- tube area decrease [4]: -6.4% (inactive)
- GLP1 secretion stimulation [5]: 1.9% (inactive)
- inhibition of viability [6]: -20.6% (inactive)
- viability decrease (inhibition) [7]: -88.2% (inactive)
- viability decrease (inhibition) [8]: -22.4% (inactive)
- outcome [13]: inactive
- outcome [16]: inactive
- outcome [14]: inactive
- outcome [15]: inactive
- remaining NAD [12]: 10 nM (inactive)

Structure (SMILES): O=C(O)c1ccc(-n2nc(-c3ccccc3O)nc2-c2ccccc2O)cc1
- nuclear beta-catenin stimulation ([1]; at 10 µM): 28.8% (inactive)
- nuclear beta-catenin stimulation ([1]; stimulation, at 2 µM): -2.6%
- insulin secretion stimulation [2]: 0.8% (inactive)
- viability decrease [3]: 112% (active)
- tube area decrease [4]: 102% (active)
- GLP1 secretion stimulation [5]: 7.6% (inactive)
- inhibition of viability [6]: 112% (active)
- viability decrease (inhibition) [7]: 130% (active)
- viability decrease (inhibition) [8]: 93.6% (active)
- AC50 [13]: 16.6 µM (active)
- outcome [14]: inactive
- fold change [10, 18]: 0.936 (inactive)
- fold change [10, 19]: 1.1
- cell count [10, 20]: 4300
- cell count [10, 21]: 4600
- z-score ([17]; MELAS cybrid survival, CellTiter-Glo 48 h, stronger effect = higher value): -0.00061 (inactive)
- z-score ([17]; Rieske KO mouse fibroblast survival, CellTiter-Glo 72 h): -0.754
